# RORg inh = inhibitors of mouse ROR gamma transcriptional activity; P51450; Drosophila S2 Gal4-RORgamma UAS-luciferase reporter, 20 h; actives 5.4% (n = 310,000); Potency, µM (top dose mostly 53.6 µM), for the others: top-dose activity change, negative = inhibition, actives largely listed as inhibitors; AID 2551; further: on the % scale 0 is the no-effect control and ±100 the full control effect; nearly all actives have a fitted effect of over 60% in size
#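 Stable Schneider cell line, Gal4 DNA-binding domain fused to ROR gamma, UAS-luciferase. Cmpd 1 hr RT → CuSO4 700 uM final → 20 hr RT → luciferase reagent 10 min → luminescence.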
# Sfp inh = inhibitors of Bacillus subtilis Sfp phosphopantetheinyl transferase. Potency, µM, inactives show largest response in the series, negative = inhibition, actives largely listed as inhibitors. actives 3.5% (n = 310,000). Biochemical Sfp PPTase activity, qHTS;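 further: the enzyme is Sfp with the accession as filed and its product quenches rhodamine fluorescence; 0% = enzyme reaction without inhibitor and -100% = no enzyme wells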
#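 Buffer: 50 mM Hepes-Na pH 7.6, 10 mM MgCl2, 0.01% Nonidet P-40, 0.01% BSA. Enzyme 15 nM, pre-exposed to compound 15 min; substrates then added and fluorescence change tracked over 30 min.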
# Gal4-VP16 FLuc = Gal4-VP16 reporter inhibition counter-screen | Drosophila S2 Gal4-VP16 UAS-luciferase, luminescence, 20 h | Potency, µM (titrated, usually from 53.6 µM), inactives show at the top dose activity, negative = inhibition, hits mostly inhibitors | actives 3.5% (n = 310,000);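 further: Gal4-VP16 expression switched on by copper sulfate through the metallothionein promoter; on the % scale 0 is the no-effect control and ±100 the full control effect; nearly all actives have a fitted effect of over 50% in size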
# ClpP mod = qHTS Assay for Activators of ClpP | ATP-dependent Clp protease proteolytic subunit (Bacillus subtilis (strain 168)), P80244 | purified B. subtilis ClpP, FRET peptide cleavage, 20 min | Potency, µM (top dose mostly 57.5 µM), for the others: at the top dose activity change, negative = active | actives 1.9% (n = 340,000) | AID 651965, 2013; active means well fitted falling curve with a large enough effect; inconclusive means small, poorly fitted or top-dose-only effect; inactive means no such curve, though single readings can be large or run the other way; further: the source files actives as falling curves though it sought activators and does not explain the sign; nearly all actives have a fitted effect of over 65% in size
#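 FRET quenching reversal measured ClpP activation: 10 microg/mL B. subtilis ClpP at pH 8 with the FRET-FV decapeptide, read at 430 nm after 320 nm excitation. The 20-min minus 0-min signal was scaled between DMSO/no-enzyme wells and ADEP (5.8 microM final).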
# Epigenetic reg = derepresses silenced GFP reporter in murine cells. murine LDR cells, GFP reporter derepression, 30 h. Potency, µM (titrated, usually from 53.9 µM), for the others: at the highest dose GFP activation, most hits filed as activators. actives 0.2% (n = 280,000). AID 1865; further: % of control where 0% means no effect; nearly all actives have a fitted effect of over 60% in size
#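 GFP-positive cell count by laser-scanning cytometry (objects 20–120 um) after 30 h, 37 C compound exposure of murine LDR cells; reporter is CMV-GFP integrated at a silenced locus, inducible by HDAC or DNMT inhibitors.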
# PINK1 modulator = modulators of PINK1 expression | PINK1 immunofluorescence, high-content cytometry, 24 h | Potency, µM (series often up to 76.6 µM), for the others: at the highest dose activation (PINK1 increase), usual class: activators | actives 0.2% (n = 410,000); active means well fitted activation curve with a large enough effect; inconclusive means small, poorly fitted or top-dose-only effect; cell line not stated here; further: % of control where 0% means no effect; nearly all actives have a fitted effect of over 65% in size
#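 Stable cell line treated 24 h with compounds at 5 concentrations (CCCP controls), then fixed and immunostained for PINK1 plus nuclear and cell stains; PINK1 immunofluorescence quantified by laser-scanning microplate cytometry.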
# Starred values were filed as active, the others as inactive; u = inconclusive; x = no result shown; ! = not active in a repeat; [ ] = dose if it differs, or a comment. This is a sample that favours compounds with a hit; in the whole collection about 8.1% have one here. Unless noted, the call rests on the fitted dose curve; in most records, active means well fitted curve in the direction sought with a large enough effect; inconclusive means small, poorly fitted or top-dose-only effect, or another doubt; inactive means no such curve, though single readings can be large; an effect the other way counts as inactive or inconclusive. Potency means the concentration at half of the fitted maximal effect.
SMILES,RORg inh,Sfp inh,Gal4-VP16 FLuc,ClpP mod,Epigenetic reg,PINK1 modulator
Cc1cccc(Nc2nc(-c3ccc(O)cc3O)cs2)n1,3.98µM*,u,u,x,x,0.1%
CCN(C(=O)Cn1cc(C(=O)c2ccc(F)cc2)c(=O)c2ccc(C)nc21)c1cccc(C)c1,x,x,x,-5.7%,-1.3%,1.7%
Cc1ccc(S(=O)(=O)NNc2nc3ccccc3nc2C(F)(F)F)cc1,17.8µM*,11.2µM*,u,-1.4%,-0.8%,0.7%
CN1CCN(/N=C/c2nc(-c3cccc([N+](=O)[O-])c3)n3ccccc23)CC1,25.2%,79.4µM*,-5.0%,-28.8%,0.0%,-3.2%
COc1ccccc1CNC(=O)CCC1N=C2c3ccccc3N=C(SCC(=O)Nc3ccc(F)cc3)N2C1=O (stereo not drawn),x,x,x,0.0%,-0.5%,1.0%
FC(F)(F)c1cccc(NC(=S)Nc2cccc(NC(=S)Nc3cccc(C(F)(F)F)c3)n2)c1,5.01µM*,20µM*,u,x,1.6%,u
CCN(CC(=O)Nc1c(C(=O)OC)[nH]c2ccc(C)cc12)c1ccc2c(c1)OCO2,4.3%,44.7µM*,10.1%,1.6%,-2.6%,-0.4%
CN(C)c1ccc(N/C=C/C(=O)c2ccco2)cc1,-36.4%,56.2µM*,11.2µM*,1.4%,4.1%,0.0%
O=[N+]([O-])c1ccc(Cl)cc1Cl,3.3%,x,-5.5%,x,x,x
O=C(Nc1nccs1)c1csc2c1CCCC2,u,6.0%,10µM*,-1.4%,-2.0%,0.3%
CN(C(=S)NC1CCCCC1)C1(c2ccccc2Cl)CCCCC1=O (stereo not drawn),12.6µM*,8.1%,u,x,0.0%,10.0%
Cc1ccc(/C=N/n2c(-c3ccc(Cl)cc3)n[nH]c2=S)s1,1.41µM*,-3.3%,-29.8%,x,-0.1%,1.9%
Cc1ccc(C2=NNC(c3cccc(F)c3)S2)cc1 (stereo not drawn),6.31µM*,10.2%,7.08µM*,-4.8%,3.4%,1.7%
COc1ccccc1-c1nnc(N)s1,-10.1%,0.3%,-7.9%,x,-1.2%,2.2%
COc1ccc(Br)cc1/C=N/n1c(COc2ccccc2)n[nH]c1=S,u,1.8%,-0.1%,-2.6%,x,0.1%
COC(=O)c1cn(CCOc2ccccc2OC)c2ccccc12,u,-4.0%,u,-0.1%,-1.1%,0.2%
COc1ccc(-n2c(SCC#N)nc3c(sc(=S)n3-c3ccccc3)c2=O)c(OC)c1,32.3%,14.1µM*,3.6%,-3.2%,x,0.1%
COc1ccc(CN(CCC(c2ccccc2)c2ccc(OC(C)C)cc2)C(=O)CCl)cc1OC (stereo not drawn),12.6µM*,-11.0%,u,-1.9%,-1.6%,-2.7%
Cc1sc2ncnc(NCc3cccs3)c2c1C,-13.1%,8.3%,10µM*,0.0%,1.0%,2.4%
Cc1cccc(NC(=S)NCCO)c1C,-15.5%,-4.6%,-5.1%,0.5%,-1.3%,0.3%
Cc1ccc(-c2cc(C3C4C=CCCC4(C)C(=O)N3Cc3ccccc3)ccc2F)cc1 (stereo not drawn),14.5%,-22.9%,-3.0%,x,x,x
COc1cc(/C=N/NC(=O)c2ccc3c(c2)OCCO3)c(Br)c(Br)c1O,13.2%,-19.2%,-2.3%,-5.9%,x,2.0%
O=c1cc(-c2cccc(O)c2O)oc2ccccc12,-36.3%,79.4µM*,-14.8%,x,1.0%,x
CCN(CC)S(=O)(=O)c1cccc(NC(=O)COC(=O)/C=C/c2ccco2)c1,32.4%,28.2µM*,-19.7%,0.6%,0.0%,1.3%
Cc1ccccc1C(=O)Nc1nc2c(s1)CC(C(C)(C)C)CC2 (stereo not drawn),x,x,x,1.2%,16.1%,1.5%
SMILES,RORg inh,Sfp inh,Gal4-VP16 FLuc,ClpP mod,Epigenetic reg,PINK1 modulator
O=c1cc(-c2c(F)c(F)c(F)c(F)c2F)oc2ccccc12,7.94µM*,4.1%,u,-0.2%,13.1%,1.8%[38.3 µM]
Cc1ccc(-n2nc(C)c3nc(CCC(=O)Nc4cccc(C)c4C)c(=O)n(C)c32)cc1,x,x,x,-8.0%,-1.7%,-1.0%
COc1ccc2[nH]cc(C(=O)CNc3nccs3)c2c1,x,x,x,-10.2%,x,-0.5%
Cc1ccccc1CN1C(=O)c2ccccc2S(=O)c2ccc(C(=O)NCc3ccc4c(c3)OCO4)cc21 (stereo not drawn),x,x,x,0.2%,1.1%,0.2%
Cc1cc(N(C)C)cc(C)c1/C=C/c1cc[n+](C)c2ccccc12,x,x,x,-18.3%,x,x
CCOC(=O)C1=C(C)N(C)C(=S)NC1c1ccccc1 (stereo not drawn),6.31µM*,1.8%,8.91µM*,0.9%,-1.0%,0.9%
O=C(N/N=C\c1ccc2c(c1)OCO2)c1ccco1,-43.6%,20.0%,-25.0%,-6.7%,1.0%,-1.4%
O=c1oc2c3c4c(cc2s1)CCCN4CCC3,-3.3%,17.8µM*,7.0%,1.5%,0.0%,-0.9%
CCOC(=O)CNC(=O)O[C@@H]1C(=O)c2cc(Br)ccc2O[C@H]1c1cccc(OC)c1,-8.2%,-12.2%,-21.1%,x,-1.1%,x
O=C(NCCc1ccccc1)c1c2c(nc3ccccc13)C(=O)N(C1CCCCC1)C2,x,x,x,-15.9%,0.0%,1.6%
C=CCNC(=S)NNC(=O)CSc1nc2ccccc2s1,7.08µM*,4.9%,u,0.2%,0.2%,-0.1%
COc1ccccc1N1CCN(C(=O)C2CCN(S(=O)(=O)c3cn(C)cn3)CC2)CC1,x,x,x,0.7%,-5.1%,1.7%
Nc1ccc(Oc2ccc([N+](=O)[O-])cc2[N+](=O)[O-])cc1,8.91µM*,-12.0%,2.8%,-0.5%,0.0%,-6.5%[38.3 µM]
CC(C)(C)c1ccc(-c2nnc(SCC(=O)O)n2N)cc1,-40.1%,16.2%,0.4%,-8.2%,-0.8%,-0.6%
N#Cc1c(N2CCCCC2)nc(N)c2c(N)nc3c(c12)CC(c1ccccc1)O3 (stereo not drawn),u,-9.0%,-15.2%,28.2µM*,0.0%,-1.7%
Nc1nonc1C(=O)N/N=C/c1cc2c(cc1[N+](=O)[O-])OCO2,-0.5%,-7.7%,-3.0%,x,x,39.8µM*
COC(=O)c1cc2c(cc1NC(=O)c1cnn(-c3ccc(C)cc3)c1-n1cccc1)OCO2,x,x,x,-1.1%,2.1%,1.4%
CCOc1ccccc1NC(=O)N(Cc1ccc(F)cc1)C1CCN(CC)CC1,x,x,x,-0.9%,0.0%,-1.0%
COc1ccc(C(=O)/C=C/c2ccc(OC)c(O)c2)c(F)c1,10µM*,50.1µM*,u,0.4%,0.0%,-2.1%
CCOC(=O)Nc1sc(C)nc1-c1ccccc1,-1.4%,23.4%,1.2%,-2.0%,2.4%,3.3%[38.3 µM]
C=C(C)CNC(=S)Nc1sc2c(c1C(=O)OCC)CC(C)(C)OC2,1.41µM*,39.8µM*,1.41µM*,0.5%,0.9%,-1.2%
